# Screening data (PubChem BioAssay)
# ANO1 activ: mouse TMEM16A channel activation, primary screen. Q8BHY3. HEK293 TMEM16A/YFP-H148Q/I152L, iodide quench fluorescence; stronger effect = lower value. actives 0.3% (n = 340,000). AID 623877. B-score at 10 µM;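 active means fluorescence-ratio B-score plate-corrected deviation score at least 3 library SD below zero, with starting fluorescence score within 5 deviations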;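 further: channel opened by trigger with iodide after compound preincubation; score built on the fluorescence ratio of max minus min over baseline; more negative score means more quench and so TMEM16A activation or potentiation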
# Target sequence (Q8BHY3 whole entry, looked up): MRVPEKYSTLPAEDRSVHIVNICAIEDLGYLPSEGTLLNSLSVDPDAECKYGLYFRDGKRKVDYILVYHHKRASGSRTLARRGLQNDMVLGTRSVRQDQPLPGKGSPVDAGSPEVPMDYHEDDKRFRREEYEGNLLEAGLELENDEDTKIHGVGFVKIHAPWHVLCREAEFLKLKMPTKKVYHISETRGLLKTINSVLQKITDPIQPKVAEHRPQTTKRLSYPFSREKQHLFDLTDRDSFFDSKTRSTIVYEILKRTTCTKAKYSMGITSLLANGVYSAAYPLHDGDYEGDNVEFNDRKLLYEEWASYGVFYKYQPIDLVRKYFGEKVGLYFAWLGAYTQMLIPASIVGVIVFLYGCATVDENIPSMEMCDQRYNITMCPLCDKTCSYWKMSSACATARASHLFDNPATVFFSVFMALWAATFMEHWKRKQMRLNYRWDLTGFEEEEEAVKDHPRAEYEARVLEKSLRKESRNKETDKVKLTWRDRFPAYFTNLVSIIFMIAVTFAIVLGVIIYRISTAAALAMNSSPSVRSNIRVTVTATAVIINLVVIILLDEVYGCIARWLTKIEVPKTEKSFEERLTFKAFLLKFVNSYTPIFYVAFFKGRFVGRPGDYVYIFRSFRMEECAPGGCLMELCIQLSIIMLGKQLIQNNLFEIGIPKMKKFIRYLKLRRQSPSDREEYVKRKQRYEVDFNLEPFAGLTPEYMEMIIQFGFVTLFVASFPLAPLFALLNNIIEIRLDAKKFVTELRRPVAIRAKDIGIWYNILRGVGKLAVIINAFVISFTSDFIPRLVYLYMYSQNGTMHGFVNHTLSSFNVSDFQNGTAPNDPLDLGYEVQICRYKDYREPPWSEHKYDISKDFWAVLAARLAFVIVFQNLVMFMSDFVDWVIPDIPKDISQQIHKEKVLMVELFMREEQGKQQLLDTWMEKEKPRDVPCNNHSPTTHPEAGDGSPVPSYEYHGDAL
# aSyn 5UTR inh: 5' untranslated region of α-synuclein, MLPCN primary screen | alpha-synuclein 5'UTR reporter, inhibitor activity | inhibition, % (tested at 7.5 µM) | actives 0.82% (n = 300,000); in the data active means inhibition above about 60%;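 further: H4 neuroglioblastoma cells stably carrying SNCA 5'UTR luciferase fusion; 0% = DMSO wells and 100% = positive control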
# Jurkat NFkB inh: lowers PMA/ionomycin-induced NF-kB signal in Jurkat cells; AID 435003; inhibition, % at 4 µM; actives 0.53% (n = 330,000); PMA/ionomycin-induced NF-kB luciferase reporter, luminescence; in the data active means inhibition above about 50%
# KLF5 inhibitor: suppresses KLF5 promoter-driven expression. DLD-1 KLF5 promoter-luciferase reporter, luminescence. inhibition, % at 5 µM. actives 0.23% (n = 290,000). AID 1700;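 active means inhibition above a per-plate limit of that plate's mean compound inhibition plus 3 SD, cut at about 60% in these data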;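 further: 0% = DMSO wells and 100% = LY294002 at 200 µM; higher means less KLF5 promoter-driven luciferase light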
# TMEM16A inh: mouse TMEM16A channel inhibition, primary screen; actives 1.2% (n = 310,000); HEK293 TMEM16A/YFP iodide influx fluorescence, ionomycin; AID 588511; normalized B-score (activity score, 25-100; higher = stronger inhibition) at 10 µM; Q8BHY3;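 active means ratio plate-corrected score three or more library SD toward inhibition, starting fluorescence score within five deviations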;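 further: score derived from kinetic fluorescence span divided by baseline fluorescence per well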
# 697 NFkB inh: inhibitors of the PMA/ionomycin-induced NF-kB reporter in 697 B cells | 697 B-cell NF-kB luciferase reporter, 16 h | inhibition, % at 4 µM | actives 0.33% (n = 330,000) | AID 435022; in the data active means inhibition above about 35%
# Starred values were filed as active, the others as inactive; i = inactive; . = no result shown. Shown are actives, neighbours in structure and some others; about 2.5% of the full set was active somewhere.
SMILES,ANO1 activ,aSyn 5UTR inh,Jurkat NFkB inh,KLF5 inhibitor,TMEM16A inh,697 NFkB inh
CC1CCN(c2c(NCc3ccc(C(=O)N4CCN(C5CCCCC5)CC4)cc3)c(=O)c2=O)CC1,i,28,10,0,i,10
COc1cccc(CNC(=O)Cc2ccc(OC)c(S(=O)(=O)N3CCOCC3)c2)c1,i,18,-9,.,i,-5
CCCCCCCC(=O)Nc1ccc(C(=O)N/N=C/c2cccc([N+](=O)[O-])c2)cc1,i,76*,1,-18,i,-6
CC1=NOC(=O)/C1=C\c1ccc(-c2cc(Cl)ccc2Cl)o1,-5.4*,-2,36,-8,i,-2
CCC1SC2=NC(C)=C(C(=O)OCCOC)C(/C=C/c3ccccc3OC)N2C1=O (stereo unspecified),i,-1,-2,-20,i,-2
Cc1cc(C)cc(OCC(=O)N(C)CC(=O)Nc2ccc(N3CCOCC3)cc2)c1,i,.,12,.,.,-6
O=C(Nc1ccc(OC(F)(F)F)cc1)c1ccc2ccccc2n1,i,-27,10,20,i,-31
CSc1ncccc1C(=O)OCn1nnc2ccccc2c1=O,i,11,4,8,i,7
Cc1ccc(NC(=O)CSc2nc(N)cc(=O)[nH]2)cc1S(=O)(=O)N1CCCCC1,i,.,5,.,.,14
COc1ccc(/C=C/C(=O)NC(=S)NNC(=O)c2cnccn2)cc1,i,75*,26,-5,i,-11
C/C(=N\NC(=O)c1cc2ccccc2cc1O)c1cc2ccccc2o1,i,-35,-1,-30,100*,-7
CC(=O)N1CCOc2ccc(S(=O)(=O)NCC3CCC(C(=O)Nc4ccc(C)cn4)CC3)cc21 (stereo unspecified),i,11,24,-36,i,-25
Cc1[nH]n(-c2ccccc2)c(=O)c1C(=O)c1ccccc1,i,-15,-10,-22,i,-24
Cc1cc(C)c2nc(-c3ccccn3)cc(C(=O)Nc3ccc(S(=O)(=O)Nc4onc(C)c4C)cc3)c2c1,i,5,0,2,i,-6
O=C(NCCc1ccc(Cl)cc1)C1CCC(CNc2nc(=S)[nH]c3ccccc23)CC1 (stereo unspecified),i,65*,0,-21,i,-27
O=C(CCNC(=O)c1ccc([N+](=O)[O-])cc1)NNC(=O)c1ccccc1F,i,.,-4,.,.,9
Cc1cc2nc(C3CCN(Cc4nnnn4Cc4ccccc4)CC3)[nH]c2cc1C,i,74*,28,23,i,33
O=C(Nc1ccccc1F)c1ccc(CN2CCc3ccccc3C2)cc1,i,-48,4,-29,i,13
CN(NS(=O)(=O)c1ccc(Cl)cc1)c1nc(C(F)(F)F)nc2ccccc12,i,-13,-1,-18,100*,-12
COc1cc(NC(=O)Cn2ncc(Cl)c(Cl)c2=O)c(C)cc1[N+](=O)[O-],i,121*,.,-6,.,.
CC(=O)c1ccc(-n2c(-c3cc(-c4ccco4)[nH]n3)n[nH]c2=S)cc1,-12*,9,5,-17,i,19
Cc1cccc(C2(c3cccc(C)c3)CC2C(=O)Nc2ccc([N+](=O)[O-])cc2O)c1 (stereo unspecified),i,20,-1,-3,100*,-31
CC(C)c1nc2sc3c(NCc4ccco4)ncnc3c2c2c1COC(C)(C)C2,i,71*,4,-25,i,-6
O=C(CSc1n[nH]c(-c2ccccn2)n1)Nc1cccc(Cl)c1,i,86*,-1,59,i,9
COc1cccc(-c2cn3nc4c(nc3n2)CCCC4)c1,i,104*,-38,-1,i,-54
SMILES,ANO1 activ,aSyn 5UTR inh,Jurkat NFkB inh,KLF5 inhibitor,TMEM16A inh,697 NFkB inh
COc1cnc(-c2ccccn2)nc1NC(C)C,i,98*,12,-25,i,-5
Cc1ccc(NS(=O)(=O)c2cc3c4c(cccc4c2)C(=O)NC3=O)cc1,i,6,16,-7,i,9
CC1CCCCN1C(=O)COC(=O)CSc1ccc(C(N)=O)cc1[N+](=O)[O-] (stereo unspecified),i,.,.,.,.,.
COc1cc(/C=C2/C(=O)c3cccc([N+](=O)[O-])c3C2=O)c(Br)cc1O,i,.,.,-9,25*,.
COc1cc(C(=O)Nc2cccc(-c3cn4cccnc4n3)c2)cc(OC)c1OC,i,2,1,-16,i,29
COc1ccc(Br)cc1/C=N/NC(=O)c1ccc(COc2ccc3c(c2)CCC3)o1,i,-42,-7,-48,i,-120
CCN1CCN(C(=O)c2cc(=O)c3cc(C)ccc3o2)CC1,i,16,6,-19,i,-1
CC(=O)c1ccc(S(=O)(=O)NCCC(=O)OCC(=O)N(Cc2ccccc2)C(C)(C)C)cc1,i,.,-1,.,.,5
C#CCOCCOCCOCCNc1nc(N2CCN(C(=O)CCCCCCCCCCNC(=O)[C@H]([C@@H](C)CC)n3cc(CCCCCN)nn3)CC2)nc(N2CCN(C(=O)CCCCCCCCCCNC(=O)[C@H](CO)n3cc(CCCCCN)nn3)CC2)n1,-17*,.,-12,.,25*,-19
CCOc1ccc(N(CC)C(=O)CCS(=O)(=O)c2cccc3nonc23)cc1,i,-23,10,-30,i,5
O=S1(=O)CCS(=O)(=O)C1c1ccccc1,i,-7,17,.,i,30
N#C/C(=N\Nc1ccc([N+](=O)[O-])cc1)C(N)=S,i,-40,1,-48,100*,-41
CCSc1ccc(-c2ccc(C)cc2)nn1,i,-52,.,-99,.,.
Nc1cc(=O)[nH]c(SC/C=C/c2ccccc2)n1,i,0,-12,-39,i,-6
CC(=O)Nc1ccc(Nc2nc3ccccc3nc2NS(=O)(=O)c2ccc(Cl)c([N+](=O)[O-])c2)cc1,i,.,.,.,.,.
CN1C(=O)/C(=C/c2ccccc2F)Sc2ccc(C(=O)N3CCCC3)cc21,i,-11,14,-32,25*,-34
CS(=O)(=O)N1CCc2cc(-c3csc(NC(=O)Cc4ccccc4)n3)ccc21,i,48,-3,2,25*,-17
O=C(Nc1ccc([N+](=O)[O-])cc1)NN1CCCCCC1,i,.,.,.,.,.
CC(C)CC(c1nnnn1Cc1cccs1)N1CCN(c2nc3ccccc3s2)CC1 (stereo unspecified),-8.3*,6,7,-28,i,2
NC(N)=N/N=C/c1ccc(OCc2ccccc2)c(OCc2ccccc2)c1,i,106*,14,0,i,-6
COc1ccc(C(=O)NC(=S)NNC(=O)c2cccc(C)c2)cc1,i,4,-3,.,25*,-11
COc1ccc([C@H]2CC(=O)C=C(c3cccc(C#N)c3)C2)cc1,i,.,5,.,.,0
CN1CCN(C2Cc3ccc(F)cc3Sc3cc(F)c(Cl)cc32)CC1 (stereo unspecified),i,102*,-14,.,i,-30
CCCC(=O)Nc1ccc(C(=O)N/N=C/c2ccc([N+](=O)[O-])o2)cc1,i,111*,-14,-18,i,-41
